Data as given in PubChem BioAssay (Tox21).
A number with no mark means an inactive call. The source made the active and inactive calls. The call rests on the fitted dose curve; in most records, active means well fitted curve in the direction sought with a large enough effect in the repeat runs; inconclusive means weak or mixed curves; inactive means flat fitted curve, though single readings scatter.

Assay: qHTS assay to test for compound auto fluorescence at 535 nm (green) in HepG2 cell free culture (AID 720686)
Conditions: Cell-free medium, green autofluorescence 485/535 nm; series mostly up to 91.3 µM; fluorescence, % of fluorescein control: at the top concentration
On the % scale 0 is the no-effect control and ±100 the full control effect.

Row | SMILES | fluorescence, % of fluorescein control | outcome
1 | N[C@@H](Cc1cc(I)c(O)c(I)c1)C(=O)O | 0.0143% [at 46 µM] | –
2 | CCCCCCCC/C=C\CCCCCCCC(=O)OCCO | -0.0192% [at 95.7 µM] | –
3 | COc1ccc(CCN(C)CCCN2CCc3cc(OC)c(OC)cc3CC2=O)cc1OC | -0.106% [at 46 µM] | –
4 | CC(C)(C)C1(CCc2ccc(Cl)cc2)CO1 (stereo not drawn) | -0.0226% | –
5 | CC(=O)C(C)=O | -0.0675% | –
6 | O=C(O)c1ccc(O)cc1O | 0.0105% | –
7 | COC1CCC=CO1 (stereo not drawn) | 0.0053% | –
8 | CCN(CC)CCOC(=O)C(c1ccccc1)c1ccccc1 | 0.0135% [at 46 µM] | –
9 | Cc1cccc2sc(N)nc12 | -0.127% [at 95.7 µM] | –
10 | CC(=O)OCC(=O)[C@@]1(OC(C)=O)[C@@H](C)C[C@H]2[C@@H]3C[C@H](F)C4=CC(=O)C=C[C@]4(C)[C@@]3(F)[C@@H](O)C[C@@]21C | -0.123% [at 46 µM] | –
11 | COc1ccc(C(=O)NCc2ccc(OCCN(C)C)cc2)cc1OC | -0.0805% [at 46 µM] | –
12 | CC[C@@H](CO)NCCN[C@@H](CC)CO | 0.0013% [at 18.6 µM] | –
13 | COc1ccc(N)c([N+](=O)[O-])c1 | -0.105% | –
14 | Cc1ccc2c(c1[N+](=O)[O-])C(=O)c1ccccc1C2=O | 0.01% [at 46 µM] | –
15 | CC(=O)N[C@@H](Cc1ccc(O)cc1)C(=O)O | 0.0396% [at 46 µM] | –
16 | Cc1cn([C@H]2C[C@H](F)[C@@H](CO)O2)c(=O)[nH]c1=O | 0.0786% [at 46 µM] | –
17 | C1=CCC2CC=CC2C1 (stereo not drawn) | -0.0002% | –
18 | c1ccc(CNc2ncnc3c2ncn3C2CCCCO2)cc1 (stereo not drawn) | 0.0018% | –
19 | CCCCCc1ccco1 | 0.147% | –
20 | CCCCC(CC)COS(=O)(=O)O (stereo not drawn) | – | inactive
21 | CC1CCCO1 (stereo not drawn) | -0.0014% | –
22 | c1ccc(CCCc2ccncc2)cc1 | 0.0097% | –
23 | CC(C)(C(=O)c1cccnc1)c1cccnc1 | 0.0796% [at 18.6 µM] | –
